Laboratory results from paper PMC5540273 (PLoS ONE, 2017).

Legend:
Conditions in all cases: concentration: 1 μM, replicates: in singlicate; n = 1
[1] = system: JAK1(JH2domain-pseudokinase)
[2] = system: JAK2(JH1domain-catalytic)
[3] = system: JAK3(JH1domain-catalytic)
JNK1 = system: T1, JNK1
T1 construct: gene MAPK8

JNK2 = system: T2, JNK2
T2 construct: gene MAPK9

JNK3 = system: T3, JNK3
T3 construct: gene MAPK10

KIT-autoinhibited = system: KIT-autoinhibited
KIT = system: KIT
LATS1 = system: LATS1
LATS2 = system: LATS2
LCK = system: LCK
LIMK1 = system: LIMK1
LIMK2 = system: LIMK2
LKB1 = system: T4, LKB1
T4 construct: gene STK11

LOK = system: T5, LOK
T5 construct: gene STK10

LRRK2 = system: LRRK2
LTK = system: LTK
LYN = system: LYN
LZK = system: T6, LZK
T6 construct: gene MAP3K13

MAK = system: MAK
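Further: KINOMEscan kinase panel screen.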

SMILES | %Inh [1] [%] | %Inh [2] [%] | %Inh [3] [%] | %Inh (JNK1) [%] | %Inh (JNK2) [%] | %Inh (JNK3) [%] | %Inh (KIT-autoinhibited) [%] | %Inh (KIT) [%] | %Inh (LATS1) [%] | %Inh (LATS2) [%] | %Inh (LCK) [%] | %Inh (LIMK1) [%] | %Inh (LIMK2) [%] | %Inh (LKB1) [%] | %Inh (LOK) [%] | %Inh (LRRK2) [%] | %Inh (LTK) [%] | %Inh (LYN) [%] | %Inh (LZK) [%] | %Inh (MAK) [%]
CN(C)CCNS(=O)(=O)c1ccc(-c2ccnc3[nH]ccc23)cc1 [GSK977620] | 0 | 82 | 56 | 29 | 17 | 15 | 0 | 9 | 29 | 93 | 23 | 0 | 0 | 0 | 0 | 47 | 4 | 0 | 0 | 84
O=C1NC(=O)C(c2ccccc2Cl)=C1Nc1cccc(Cl)c1 [SB-342409] | 0 | 24 | 65 | 19 | 12 | 3 | 0 | 0 | 0 | 0 | 1 | 20 | 89 | 0 | 5 | 2 | 0 | 0 | 0 | 12
Cc1cccc(Nc2nc(NCCN)ncc2C(N)=O)c1 [GSK1292139] | 96.6 | 54 | 0 | 43 | 4 | 23 | 9 | 72 | 0 | 76 | 15 | 0 | 0 | 24 | 0 | 0 | 26 | 3 | 0 | 15
c1ccc(Oc2ccc(Nc3ccnc4cc(-c5ccc(CN6CCCCC6)o5)ccc34)cc2)nc1 [GW567143] | 0 | 2 | 0 | 22 | 30 | 7 | 8 | 96.5 | 0 | 0 | 88 | 0 | 0 | 6 | 39 | 35 | 0 | 6 | 12 | 4
COC(=O)Nc1nc2cc(Oc3ccc(NC(=O)Nc4cccc(SC)c4)cc3)ccc2[nH]1.Cl [GW697999] | 0 | 0 | 0 | 16 | 16 | 0 | 50 | 99.9 | 43 | 0 | 68 | 0 | 4 | 17 | 99.4 | 18 | 0 | 24 | 23 | 14
